PubChem BioAssay AID651681 (Broad Institute, 2012)
The source made the active and inactive calls.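 How the source made its calls: active means compound with fitted CDK2 half-maximal potency at or below twice its top tested dose; inconclusive means flat curve near 30 to 70% inhibition, or poor fit; inactive means the rest.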

What follows are compounds tested against Cyclin-dependent kinase 2 (Homo sapiens) + Cyclin-A2 (Homo sapiens) (UniProt P20248+P24941) (assay: CDK2/cyclin A inhibitors, off-target check, dose response, selectivity assay for Dyrk1A inhibitor project, biochemical, dry powder, set 3 (AID 651681)). Settings: CDK2/cyclin A ADP-Glo luminescence, histone H1 peptide; series mostly up to 10 µM.
Sequence of Cyclin-dependent kinase 2 (Homo sapiens) + Cyclin-A2 (Homo sapiens) (P20248 whole entry, looked up, one chain of several): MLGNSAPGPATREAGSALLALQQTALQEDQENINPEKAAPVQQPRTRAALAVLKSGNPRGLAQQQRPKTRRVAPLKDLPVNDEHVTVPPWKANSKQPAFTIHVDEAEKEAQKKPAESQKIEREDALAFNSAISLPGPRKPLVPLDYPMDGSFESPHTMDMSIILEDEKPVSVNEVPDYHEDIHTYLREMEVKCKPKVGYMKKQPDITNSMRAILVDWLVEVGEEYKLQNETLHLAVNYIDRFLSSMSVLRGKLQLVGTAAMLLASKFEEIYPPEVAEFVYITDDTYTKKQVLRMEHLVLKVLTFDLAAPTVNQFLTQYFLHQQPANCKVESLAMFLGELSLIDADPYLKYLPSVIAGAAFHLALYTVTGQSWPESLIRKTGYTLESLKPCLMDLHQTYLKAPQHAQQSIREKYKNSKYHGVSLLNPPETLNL
In the case of `CCOc1ccc2nc(NC(=O)C3CCCN(S(=O)(=O)c4cccc5cccnc45)C3)sc2c1` (configuration not stated), the outcome is reported as “inactive”.
`COc1ccc(NC(=O)C2CCCN(S(=O)(=O)c3cccc4nonc34)C2)cc1` (configuration not stated) was tested, and the outcome was “inactive”.
`CN(CC(=O)Nc1nc2ccccc2s1)S(=O)(=O)c1ccccc1` was tested, and the outcome was “inactive”.
With `COc1ccc(OC)c(CNC(=O)c2sc3ccccc3c2Cl)c1` the outcome was “inactive”.
For `Cc1ccc(S(=O)(=O)N(C)CC(=O)Nc2nc3ccccc3s2)cc1`, the outcome was “inactive”.
With `CCCCN(c1nc2ccccc2s1)S(=O)(=O)c1ccc(Cl)cc1` the outcome was “inactive”.
`Clc1ccc(CSc2nc(Nc3ccc4c(c3)OCO4)c3ccccc3n2)cc1` was tested, and the outcome was “inactive”.
In the case of `CN(CC(=O)Nc1nc2ccc(F)cc2s1)S(=O)(=O)c1ccc(Cl)cc1`, the outcome is reported as “inactive”.
`COc1ccc(OC)c(C2=Nn3c(nnc3-c3ccccn3)SC2)c1` was tested, and the outcome was “inactive”.
In the case of `Cc1ccc(S(=O)(=O)N(C)CC(=O)Nc2nc3ccc(Cl)cc3s2)cc1C`, the outcome is reported as “inactive”.
For `O=C(NCc1ccccc1)c1sc2ccccc2c1Cl`, the outcome was “inactive”.
In the case of `COc1ccc2nc(NC(=O)C3CCCN(S(=O)(=O)c4cccc5cccnc45)C3)sc2c1` (configuration not stated), the outcome is reported as “inactive”.
With `COc1ccc(C2=Nn3c(nnc3-c3cccnc3)SC2)cc1OC` the outcome was “inactive”.
With `COc1ccc2nc(NC(=O)C3CCN(S(=O)(=O)c4cccc5nonc45)CC3)sc2c1` the outcome was “inactive”.
With `COc1ccc2nc(NC(=O)CN(C)S(=O)(=O)c3ccc(F)cc3)sc2c1` the outcome was “inactive”.
With `COc1ccc(OC)c(C2=Nn3c(nnc3-c3ccncc3)SC2)c1` the outcome was “inactive”.
In the case of `COc1ccc(S(=O)(=O)N2CCCC(C(=O)Nc3nc4ccccc4s3)C2)cc1` (configuration not stated), the outcome is reported as “inactive”.
With `COc1ccc2nc(NC(=O)C3CCN(S(=O)(=O)c4cccc5nsnc45)CC3)sc2c1` the outcome was “inactive”.
`COc1ccc(C2=Nn3c(nnc3-c3cccnc3)SC2)cc1` was tested, and the outcome was “inactive”.
With `CN(CC(=O)Nc1nc2ccc(Cl)cc2s1)S(=O)(=O)c1ccc(Cl)cc1` the outcome was “inactive”.
`CC(C)n1cnc2cc(NCc3cccc4ccccc34)ccc21` was tested, and the outcome was “inactive”.
For `C=CCn1cnc2scc(-c3ccc(OC)cc3)c2c1=O`, the outcome was “inactive”.
